Laboratory results taken from PubChem BioAssay (EPA / NIEHS).
Activity calls are given as the source filed them. Rule for the calls: active = hit-call score of the fitted dose curve at least 0.9, where 1 is the maximum; inactive = score below 0.9.

What was measured:
[1] = target: Bile acid receptor (Homo sapiens) (UniProt Q96RI1); assay: ATG_IR1_CIS: Attagene CIS-FACTORIAL HepG2 Assay for human Nuclear Receptor Subfamily 1 Group H Member 4 (NR1H4), IR1 submotif (AID 2282946); conditions: IR1 reporter transcription, actives raise or lower the signal
Bile acid receptor (Homo sapiens), sequence (Q96RI1 whole entry, looked up): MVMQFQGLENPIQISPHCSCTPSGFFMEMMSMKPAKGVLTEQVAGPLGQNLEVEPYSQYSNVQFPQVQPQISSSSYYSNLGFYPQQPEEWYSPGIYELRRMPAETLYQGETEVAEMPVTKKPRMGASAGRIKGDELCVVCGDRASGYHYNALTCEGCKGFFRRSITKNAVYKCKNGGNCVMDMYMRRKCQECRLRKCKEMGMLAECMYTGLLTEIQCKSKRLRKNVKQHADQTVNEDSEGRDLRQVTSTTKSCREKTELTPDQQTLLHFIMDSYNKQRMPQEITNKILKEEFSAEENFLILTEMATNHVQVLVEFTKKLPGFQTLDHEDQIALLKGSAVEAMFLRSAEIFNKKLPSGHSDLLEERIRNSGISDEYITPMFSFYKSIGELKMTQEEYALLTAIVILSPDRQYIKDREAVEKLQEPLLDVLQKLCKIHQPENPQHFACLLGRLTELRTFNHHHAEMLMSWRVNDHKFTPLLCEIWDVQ
Outline: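 Readout: reporter transcript levels by RT-PCR with fluorescent capillary electrophoresis, from HepG2 cells transiently transfected with multiplexed cis-regulated reporters and dosed 24 h. Gain- or loss-of-signal fitted versus DMSO negative control.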

[2] = ATG_ISRE_CIS: Attagene CIS-FACTORIAL HepG2 Assay for human Interferon Regulatory Factor 1 (IRF1) binding to an Interferon-Stimulated Response Element (ISRE) (AID 2282948); conditions: HepG2 ISRE cis-reporter (Attagene), mRNA transcription readout; actives raise or lower the signal
Outline: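 Multiplexed mRNA reporter readout in human liver HepG2 cells: cis-element-driven reporters transfected, compound added for 24 h, transcripts amplified, fluorescently labelled and sized by capillary electrophoresis; curve fitting bidirectional against DMSO.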

[3] = ATG_M_32_CIS: Attagene CIS-FACTORIAL HepG2 Assay for M32 Transcription Factor (Internal Marker) (AID 2282949); conditions: HepG2 Attagene cis-factorial M32 reporter, mRNA; actives raise or lower the signal;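 note: background control marker of the multiplexed CIS panel rather than a real target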
Outline: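 HepG2 transfectants (cis-regulated reporter transcription units) dosed 24 h. Reporter mRNA by RT-PCR plus CE, analysed as gain or loss relative to DMSO.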

[4] = ATG_M_06_CIS: Attagene CIS-FACTORIAL HepG2 Assay for M06 Transcription Factor (Internal Marker) (AID 2282950); conditions: HepG2 Attagene CIS-FACTORIAL M06 internal marker reporter; actives raise or lower the signal
Outline: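 One of many multiplexed endpoints: HepG2 reporter mRNA after 24 h dosing, detected by RT-PCR and capillary electrophoresis fluorescence; gain or loss of signal analysed against DMSO.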

[5] = target: Hypoxia-inducible factor 1-alpha (Homo sapiens) (UniProt Q16665); assay: ATG_HIF1a_CIS: Attagene CIS-FACTORIAL HepG2 Assay for human Hypoxia Inducible Factor 1 (HIF1A) (AID 2282951); conditions: HepG2 Attagene cis-factorial HIF1a reporter transcription; actives raise or lower the signal
Hypoxia-inducible factor 1-alpha (Homo sapiens), sequence (Q16665 whole entry, looked up): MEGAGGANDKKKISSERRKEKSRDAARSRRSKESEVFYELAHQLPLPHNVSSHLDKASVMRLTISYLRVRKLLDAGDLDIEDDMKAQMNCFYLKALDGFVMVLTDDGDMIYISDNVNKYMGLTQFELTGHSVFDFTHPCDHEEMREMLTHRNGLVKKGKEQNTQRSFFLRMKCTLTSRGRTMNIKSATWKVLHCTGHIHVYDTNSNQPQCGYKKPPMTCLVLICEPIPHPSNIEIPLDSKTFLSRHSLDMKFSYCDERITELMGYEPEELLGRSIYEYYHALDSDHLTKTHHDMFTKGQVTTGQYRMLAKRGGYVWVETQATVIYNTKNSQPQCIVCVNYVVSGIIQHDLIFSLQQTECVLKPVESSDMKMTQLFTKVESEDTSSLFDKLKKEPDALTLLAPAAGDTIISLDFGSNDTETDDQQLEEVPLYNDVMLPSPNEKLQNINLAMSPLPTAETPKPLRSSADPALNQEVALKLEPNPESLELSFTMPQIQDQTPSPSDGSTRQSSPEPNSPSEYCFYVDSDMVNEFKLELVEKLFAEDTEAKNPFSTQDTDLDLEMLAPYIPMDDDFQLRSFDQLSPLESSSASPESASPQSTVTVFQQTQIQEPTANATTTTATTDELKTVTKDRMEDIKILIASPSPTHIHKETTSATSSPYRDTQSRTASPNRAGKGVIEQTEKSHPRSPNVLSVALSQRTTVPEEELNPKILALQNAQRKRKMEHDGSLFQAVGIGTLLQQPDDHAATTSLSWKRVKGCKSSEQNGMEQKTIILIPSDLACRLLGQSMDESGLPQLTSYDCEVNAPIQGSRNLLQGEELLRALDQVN
Outline: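 Fluorescence intensity of capillary-separated, 6-FAM-labelled reporter amplicons gives mRNA induction in HepG2 cells carrying transfected cis-promoter reporter units; cells exposed 24 h, responses fitted up or down from DMSO.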

[6] = target: Hepatocyte nuclear factor 6 (Homo sapiens) (UniProt Q9UBC0); assay: ATG_HNF6_CIS: Attagene CIS-FACTORIAL HepG2 Assay for human Hepatocyte Nuclear Factor 6 (HNF6) (AID 2282952); conditions: HepG2 Attagene cis-factorial HNF6 reporter transcription; actives raise or lower the signal
Hepatocyte nuclear factor 6 (Homo sapiens), sequence (Q9UBC0 whole entry, looked up): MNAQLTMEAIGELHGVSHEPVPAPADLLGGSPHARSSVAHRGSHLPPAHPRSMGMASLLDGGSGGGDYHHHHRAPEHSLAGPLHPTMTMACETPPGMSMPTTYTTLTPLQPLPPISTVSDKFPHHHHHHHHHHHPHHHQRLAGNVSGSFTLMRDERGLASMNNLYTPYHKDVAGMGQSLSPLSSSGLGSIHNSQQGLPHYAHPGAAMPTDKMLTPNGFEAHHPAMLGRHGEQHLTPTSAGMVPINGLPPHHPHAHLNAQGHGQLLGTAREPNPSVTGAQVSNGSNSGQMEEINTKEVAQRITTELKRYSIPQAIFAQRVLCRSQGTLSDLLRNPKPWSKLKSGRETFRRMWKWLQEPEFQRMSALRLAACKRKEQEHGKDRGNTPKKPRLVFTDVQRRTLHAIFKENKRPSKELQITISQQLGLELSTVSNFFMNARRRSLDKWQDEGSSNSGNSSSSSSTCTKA
Outline: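 Endogenous transcription factor activity in human HepG2 liver cells was captured through cis-regulated reporter constructs. After 24 h treatment, reporter mRNA was measured by RT-PCR with capillary electrophoresis, and activity was fitted in both directions relative to DMSO.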

[7] = target: Heat shock factor protein 1 (Homo sapiens) (UniProt Q00613); assay: ATG_HSE_CIS: Attagene CIS-FACTORIAL HepG2 Assay for human Heat Shock Transcription Factor 1 (HSE) (AID 2282953); conditions: HepG2 HSE cis-reporter, Attagene RNA transcription; actives raise or lower the signal
Heat shock factor protein 1 (Homo sapiens), sequence (Q00613 whole entry, looked up): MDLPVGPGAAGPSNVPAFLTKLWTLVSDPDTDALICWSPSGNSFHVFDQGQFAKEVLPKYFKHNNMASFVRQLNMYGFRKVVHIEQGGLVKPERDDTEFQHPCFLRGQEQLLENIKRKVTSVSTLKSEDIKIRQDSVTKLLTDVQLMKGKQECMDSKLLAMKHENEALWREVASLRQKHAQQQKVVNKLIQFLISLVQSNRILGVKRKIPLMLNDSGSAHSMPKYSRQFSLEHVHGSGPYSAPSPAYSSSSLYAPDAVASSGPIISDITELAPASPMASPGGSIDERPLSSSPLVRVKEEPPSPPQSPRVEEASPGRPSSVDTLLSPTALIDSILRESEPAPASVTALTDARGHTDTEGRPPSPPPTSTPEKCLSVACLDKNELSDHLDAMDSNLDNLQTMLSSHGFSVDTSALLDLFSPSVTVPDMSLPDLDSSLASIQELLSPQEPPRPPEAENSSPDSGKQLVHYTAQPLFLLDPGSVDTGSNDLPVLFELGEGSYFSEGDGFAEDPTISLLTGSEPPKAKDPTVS
Outline: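 Using HepG2 with transfected cis-driven reporter constructs, compound effects on endogenous factor activity are scored as reporter mRNA change at 24 h. Detection: RT-PCR, HpaI digestion, capillary electrophoresis; bidirectional fitting to DMSO.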

[8] = target: Paired box protein Pax-6 (Homo sapiens) (UniProt P26367); assay: ATG_Pax6_CIS: Attagene CIS-FACTORIAL HepG2 Assay for human Paired Box 6 (PAX6) (AID 2282956); conditions: HepG2 CIS-FACTORIAL PAX6 reporter transcription, RNA readout; actives raise or lower the signal
Paired box protein Pax-6 (Homo sapiens), sequence (P26367 whole entry, looked up): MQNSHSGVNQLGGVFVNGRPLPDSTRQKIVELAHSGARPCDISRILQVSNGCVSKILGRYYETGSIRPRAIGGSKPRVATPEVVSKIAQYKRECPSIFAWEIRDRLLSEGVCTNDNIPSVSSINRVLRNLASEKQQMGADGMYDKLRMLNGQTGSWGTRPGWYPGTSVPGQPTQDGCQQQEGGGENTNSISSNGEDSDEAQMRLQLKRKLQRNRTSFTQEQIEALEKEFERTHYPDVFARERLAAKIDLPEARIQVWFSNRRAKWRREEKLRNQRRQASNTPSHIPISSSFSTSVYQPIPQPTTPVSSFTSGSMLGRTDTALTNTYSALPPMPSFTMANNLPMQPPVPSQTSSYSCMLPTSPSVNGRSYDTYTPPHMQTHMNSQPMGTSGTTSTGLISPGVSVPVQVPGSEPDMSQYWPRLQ
Outline: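 Fluorescent RT-PCR products separated by capillary electrophoresis report PAX6-linked promoter mRNA in HepG2 cells 24 h post-dose. Curves fitted bidirectionally, DMSO as negative control.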

[9] = ATG_PPRE_CIS: Attagene CIS-FACTORIAL HepG2 Assay for human Peroxisome Proliferator-activated Response Element (PPRE) (AID 2282958); conditions: HepG2 PPRE cis-element reporter, Attagene transcription factor profiling; actives raise or lower the signal
Outline: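 In this cell-based multiplex, a PPRE cis element drives a reporter sequence in transiently transfected HepG2 cells. Following 24 h treatment, labeled cDNA amplicons are sized and quantified by capillary electrophoresis, with DMSO defining baseline.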

[10] = ATG_RORE_CIS: Attagene CIS-FACTORIAL HepG2 Assay for human RAR-related Orphan Receptor Element (RORE) (AID 2282959); conditions: HepG2 Attagene cis-factorial RORE reporter, mRNA; actives raise or lower the signal
Outline: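 Endogenous factor activity at a cis response element is read as reporter transcript levels in HepG2 cells, 24 h post-dose. Transcripts are quantified by RT-PCR with capillary electrophoresis, and data fitted in both directions against DMSO.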

[11] = ATG_Sox_CIS: Attagene CIS-FACTORIAL HepG2 Assay for human SRY-box transcription factor (SOX) (AID 2282960); conditions: HepG2 Attagene cis-factorial SOX reporter, mRNA; actives raise or lower the signal
Outline: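 Measures mRNA induction of a SOX1-associated reporter in HepG2 after 24 h dosing. Fluorescently labelled RT-PCR fragments are separated by capillary electrophoresis, and gain or loss relative to DMSO control is fitted.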

[12] = target: Transcription factor Sp1 (Homo sapiens) (UniProt P08047); assay: ATG_Sp1_CIS: Attagene CIS-FACTORIAL HepG2 Assay for human Specificity Protein 1 (Sp1) (AID 2282961); conditions: HepG2 Sp1 cis-reporter transcription, actives raise or lower the signal
Transcription factor Sp1 (Homo sapiens), sequence (P08047 whole entry, looked up): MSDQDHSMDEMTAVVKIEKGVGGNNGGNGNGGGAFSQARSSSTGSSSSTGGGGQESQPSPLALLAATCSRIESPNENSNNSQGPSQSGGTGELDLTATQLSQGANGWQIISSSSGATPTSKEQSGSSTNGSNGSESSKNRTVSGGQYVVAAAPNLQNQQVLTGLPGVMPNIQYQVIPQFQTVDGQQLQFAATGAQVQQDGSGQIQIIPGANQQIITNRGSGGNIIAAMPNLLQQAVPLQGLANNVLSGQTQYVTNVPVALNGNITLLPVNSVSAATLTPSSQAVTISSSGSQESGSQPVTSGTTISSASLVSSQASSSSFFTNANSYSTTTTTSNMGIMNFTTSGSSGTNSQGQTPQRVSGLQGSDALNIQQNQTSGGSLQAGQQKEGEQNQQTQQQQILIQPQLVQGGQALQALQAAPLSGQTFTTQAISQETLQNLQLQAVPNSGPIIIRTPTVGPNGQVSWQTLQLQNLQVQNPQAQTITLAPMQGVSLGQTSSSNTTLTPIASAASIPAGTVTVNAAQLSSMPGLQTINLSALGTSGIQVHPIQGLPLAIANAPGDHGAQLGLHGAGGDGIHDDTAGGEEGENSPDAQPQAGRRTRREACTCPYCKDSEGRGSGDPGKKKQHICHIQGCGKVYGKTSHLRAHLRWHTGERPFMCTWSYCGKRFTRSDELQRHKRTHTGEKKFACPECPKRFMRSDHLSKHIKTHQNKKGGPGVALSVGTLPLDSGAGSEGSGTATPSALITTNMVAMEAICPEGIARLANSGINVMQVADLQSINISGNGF
Outline: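 Cells: HepG2, transiently transfected with cis-regulated multiplexed reporters. Exposure: 24 h. Detection: reporter transcripts amplified, fluorescently labeled, restriction-digested and sized by capillary electrophoresis. Analysis: bidirectional fit relative to DMSO.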

[13] = ATG_SREBP_CIS: Attagene CIS-FACTORIAL HepG2 Assay for human Sterol Regulatory Element Binding (SREBP) (AID 2282962); conditions: HepG2 Attagene cis-factorial SREBP reporter, mRNA; actives raise or lower the signal
Outline: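 Endogenous factor activity is measured in HepG2 through multiplexed reporter units under cis-element control. Following a 24 h incubation, reporter transcripts are reverse-transcribed, PCR-amplified and sized by capillary electrophoresis; activity is fitted in both directions relative to DMSO.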

[14] = target: Signal transducer and activator of transcription 3 (Homo sapiens) (UniProt P40763); assay: ATG_STAT3_CIS: Attagene CIS-FACTORIAL HepG2 Assay for human Signal Transducer and Activator of Transcription 3 (STAT3) (AID 2282963); conditions: HepG2, Attagene cis-factorial STAT3 reporter transcription; actives raise or lower the signal
Signal transducer and activator of transcription 3 (Homo sapiens), sequence (P40763 whole entry, looked up): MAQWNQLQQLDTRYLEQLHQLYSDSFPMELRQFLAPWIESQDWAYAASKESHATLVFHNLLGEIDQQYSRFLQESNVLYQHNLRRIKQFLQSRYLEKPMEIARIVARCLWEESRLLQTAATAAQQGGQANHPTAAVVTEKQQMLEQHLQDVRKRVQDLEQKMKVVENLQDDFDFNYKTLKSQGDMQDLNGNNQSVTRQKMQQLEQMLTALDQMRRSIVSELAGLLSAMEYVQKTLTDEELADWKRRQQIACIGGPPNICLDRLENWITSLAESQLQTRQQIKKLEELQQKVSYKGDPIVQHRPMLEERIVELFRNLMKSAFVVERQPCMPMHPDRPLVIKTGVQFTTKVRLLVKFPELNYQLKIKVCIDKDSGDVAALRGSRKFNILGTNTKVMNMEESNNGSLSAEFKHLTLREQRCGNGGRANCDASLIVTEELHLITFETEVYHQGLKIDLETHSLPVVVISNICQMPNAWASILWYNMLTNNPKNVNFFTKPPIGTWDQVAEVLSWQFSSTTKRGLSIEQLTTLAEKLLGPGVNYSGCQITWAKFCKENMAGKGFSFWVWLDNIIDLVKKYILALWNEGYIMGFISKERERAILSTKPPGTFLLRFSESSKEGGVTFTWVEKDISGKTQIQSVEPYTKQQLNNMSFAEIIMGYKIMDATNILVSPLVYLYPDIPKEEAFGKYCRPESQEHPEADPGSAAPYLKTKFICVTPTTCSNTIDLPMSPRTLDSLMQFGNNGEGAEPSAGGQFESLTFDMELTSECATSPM
Outline: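 HepG2, MRTU-transfected, 24 h dosing. RNA → RT → PCR → FAM label → HpaI → CE. Bidirectional fit vs DMSO.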

[15] = ATG_TA_CIS: Attagene CIS-FACTORIAL HepG2 Assay for human TA Basal Promoter (AID 2282964); conditions: HepG2 Attagene CIS-factorial TA basal promoter reporter; actives raise or lower the signal
Outline: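 Transient MRTU transfection of HepG2 preceded 24 h compound exposure. Reporter mRNA levels were then read by RT-PCR with capillary electrophoresis, and this background-control endpoint was fitted bidirectionally to DMSO.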

[16] = ATG_TCF_b_cat_CIS: Attagene CIS-FACTORIAL HepG2 Assay for human T-Cell-Factor with beta-catenin (TCF/b-cat) (AID 2282965); conditions: HepG2 TCF/beta-catenin cis-reporter transcription, actives raise or lower the signal
Outline: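 In this cis-format system, transfected HepG2 cells report endogenous transcription factor activity. Readout after 24 h exposure is reporter transcript abundance from RT-PCR and capillary electrophoresis, analysed for gain or loss of signal versus DMSO.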

[17] = ATG_MRE_CIS: Attagene CIS-FACTORIAL HepG2 Assay for human Metal Responsive Element (MRE) (AID 2282954); conditions: HepG2 MRE cis-reporter transcription, Attagene multiplex; actives raise or lower the signal
Outline: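 Cells were transfected with cis-promoter reporter transcription units, then dosed for 24 h. RNA was reverse-transcribed, amplified, fluorescently labelled and resolved by capillary electrophoresis, and activity was fitted in both directions relative to DMSO.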

[18] = ATG_PBREM_CIS: Attagene CIS-FACTORIAL HepG2 Assay for human Phenobarbital-responsive Enhancer Module (PBREM) (AID 2282955); conditions: HepG2 PBREM cis-reporter, Attagene multiplexed transcription; actives raise or lower the signal
Outline: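 Cells were transfected with cis-element reporter units and treated for 24 h, after which RNA was extracted and reporter transcripts measured by RT-PCR and capillary electrophoresis.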

[19] = ATG_PXRE_CIS: Attagene CIS-FACTORIAL HepG2 Assay for human Pregnane X Receptor Element (PXRE) (AID 2282957); conditions: HepG2 Attagene CIS-FACTORIAL PXRE reporter, mRNA; actives raise or lower the signal
Outline: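 Endogenous transcription factor activity in HepG2 was gauged through induction of reporter mRNA driven by a cis-regulating promoter element, sampled 24 h post-treatment. Activity was fitted in both directions against DMSO negative control.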

[20] = ATG_GRE_CIS: Attagene CIS-FACTORIAL HepG2 Assay for human Glucocorticoid Response Elements (GRE) (AID 2282947); conditions: HepG2 GRE cis-reporter, Attagene multiplex mRNA; actives raise or lower the signal
Outline: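 Cells (HepG2) bearing transfected cis-promoter reporter transcription units were treated with chemical for 24 hours. Reporter mRNA was measured via RT-PCR with capillary electrophoresis, and activity was fitted in both directions relative to DMSO.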

Measured: AC50

Cc1cccc(N)n1
not listed: [17] | [18] | [19] | [20]
inactive: all other assays above

O=C(O)Cc1c(Cl)ccc(Cl)c1Cl
not listed: [11] | [20]
inactive: all other assays above

COCCCOCCCOC
not listed: [11] | [15] | [20]
inactive: all other assays above

COC(F)(F)C(F)(C(F)(F)F)C(F)(F)F
not listed: [12] | [20]
inactive: all other assays above

CCc1c(C(=O)O)c(=O)cnn1-c1ccc(Cl)cc1
active: [19] 52.3 µM
not listed: [15] | [17] | [18] | [20]
inactive: all other assays above

Nc1ccc(Cl)cc1Cl
not listed: [12] | [17] | [18] | [20]
inactive: all other assays above

O=S(=O)(O)CC(O)CCl (stereo unspecified)
not listed: [16] | [19] | [20]
inactive: all other assays above

O=c1n(CCO)c(=O)n(CCO)c(=O)n1CCO
not listed: [7] | [20]
inactive: all other assays above

CCCC(=O)OCc1ccccc1
not listed: [18] | [20]
inactive: all other assays above

CCCCCCCCCCOS(=O)(=O)O
active: [9] 13.4 µM | [10] 55 µM
not listed: [19] | [20]
inactive: all other assays above

CC(C)=CCC/C(C)=C\C#N
active: [19] 28.1 µM
not listed: [9] | [20]
inactive: all other assays above

Nc1ccc(-c2ccc(F)cc2)cc1
active: [19] 27.4 µM
not listed: [20]
inactive: all other assays above

c1ccc(CCCc2ccncc2)cc1
active: [7] 144 µM | [19] 27 µM
not listed: [2] | [3] | [5] | [18]
inactive: all other assays above

O=P(O)(O)Oc1ccccc1
not listed: [9] | [15] | [18] | [20]
inactive: all other assays above

Nc1ccc(Oc2ccc(N)c(N)c2)cc1
active: [9] 58.4 µM | [10] 27.5 µM
not listed: [2] | [7] | [15]
inactive: all other assays above

CC(C)COC(=O)C=Cc1ccccc1
active: [19] 27.2 µM
not listed: [9] | [20]
inactive: all other assays above
